# Only a selection was taken, and the strongest signals are over-represented in it overall.
# B1: Gal 3 (Homo sapiens), P17931 (protein)
# chain: MADNFSLHDALSGSGNPNPQGWPGAWGNQPAGAGGYPGASYPGAYPGQAPPGAYPGQAPPGAYHGAPGAYPGAPAPGVYPGPPSGPGAYPSSGQPSAPGAYPATGPYGAPAGPLIVPYNLPLPGGVVPRMLITILGTVKPNANSILDFQRGNDVAFHFNPRFNENNRRVIVCNTKLDNNWGREERQSVFPFESGKPFKIQVLVEPDHFKVAVNDAHLLQYNHRVKKLNEISKLGISGDIDLTSASYTMI
# Tests used:
# Test in all cases: glycan array binding signal (z-score within array); higher = stronger binding
# Conditions in all cases: glycan notation: IUPAC condensed, linker removed; mutation: R144S
# [1] = molecular target: Fuc(a1-2)Gal(b1-3)GlcNAc(b1-3)[Fuc(a1-3)[Gal(b1-4)]GlcNAc(b1-6)]Gal(b1-4)Glc
# How it was run: (§1)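 Glycan array data came from 3228 arrays in the Consortium for Functional Glycomics database, and only arrays with an available protein sequence were kept. Glycan names were put into IUPAC-condensed notation, and columns mapping to the same glycan were averaged. The binding signal is a within-array Z-score, averaged across arrays of one protein sequence run at different concentrations or buffers and across linkers. A negative Z-score can be read as non-binding.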
# [2] = molecular target: Fuc(a1-2)Gal(b1-4)Glc6S
# How it was run: as §1
# [3] = molecular target: Fuc(a1-2)Gal(b1-4)GlcNAc6S
# How it was run: as §1
# [4] = molecular target: Fuc(a1-2)Gal(b1-4)[Fuc(a1-3)]GlcNAc(b1-3)Gal(b1-4)[Fuc(a1-3)]GlcNAc
# How it was run: as §1
# [5] = molecular target: Fuc(a1-2)[Gal(a1-3)]Gal(b1-3)GlcNAc(b1-2)Man(a1-3)[Fuc(a1-2)[Gal(a1-3)]Gal(b1-3)GlcNAc(b1-2)Man(a1-6)]Man(b1-4)GlcNAc(b1-4)GlcNAc
# How it was run: as §1
# [6] = molecular target: Fuc(a1-2)[Gal(a1-3)]Gal(b1-4)GlcNAc(b1-2)Man(a1-3)[Fuc(a1-2)[Gal(a1-3)]Gal(b1-4)GlcNAc(b1-2)Man(a1-6)]Man(b1-4)GlcNAc(b1-4)GlcNAc
# How it was run: as §1
# [7] = molecular target: Fuc(a1-2)[GalNAc(a1-3)]Gal(b1-3)GlcNAc(b1-2)Man(a1-3)[Fuc(a1-2)[GalNAc(a1-3)]Gal(b1-3)GlcNAc(b1-2)Man(a1-6)]Man(b1-4)GlcNAc(b1-4)GlcNAc
# How it was run: as §1
# [8] = molecular target: Fuc(a1-2)[GalNAc(a1-3)]Gal(b1-4)GlcNAc(b1-2)Man(a1-3)[Fuc(a1-2)[GalNAc(a1-3)]Gal(b1-4)GlcNAc(b1-2)Man(a1-6)]Man(b1-4)GlcNAc(b1-4)GlcNAc
# How it was run: as §1
# [9] = molecular target: Fuc(a1-2)[GalNAc(a1-3)]Gal(b1-4)GlcNAc(b1-3)Gal(b1-4)GlcNAc(b1-3)Gal(b1-4)GlcNAc
# How it was run: as §1
# [10] = molecular target: Fuc(a1-2)[GalNAc(a1-3)]Gal(b1-4)[Fuc(a1-3)]GlcNAc
# How it was run: as §1
# [11] = molecular target: Fuc(a1-3)[Gal3S(b1-4)]GlcNAc
# How it was run: as §1
# [12] = molecular target: Gal(a1-4)Gal(b1-3)GlcNAc(b1-2)Man(a1-3)[Gal(a1-4)Gal(b1-3)GlcNAc(b1-2)Man(a1-6)]Man(b1-4)GlcNAc(b1-4)GlcNAc
# How it was run: as §1
# [13] = molecular target: Gal(a1-4)Gal(b1-4)Glc
# How it was run: as §1
# [14] = molecular target: Gal(b1-3)GalNAc(a1-3)[Fuc(a1-2)]Gal(b1-4)GlcNAc
# How it was run: as §1
# [15] = molecular target: Gal(b1-3)GlcNAc(b1-3)Gal(b1-4)GlcNAc(b1-6)[Gal(b1-3)GlcNAc(b1-3)]Gal(b1-4)Glc
# How it was run: as §1
# [16] = molecular target: Gal(b1-3)[Fuc(a1-4)]GlcNAc(b1-3)Gal(b1-4)[Fuc(a1-3)]GlcNAc
# How it was run: as §1
# [17] = molecular target: Gal(b1-3)[Neu5Ac(a2-6)]GalNAc
# How it was run: as §1
# [18] = molecular target: Gal(b1-4)GalNAc(a1-3)[Fuc(a1-2)]Gal(b1-4)GlcNAc
# How it was run: as §1
# [19] = molecular target: Gal(b1-4)GlcNAc(b1-3)[Gal(b1-4)GlcNAc(b1-6)]Gal(b1-4)GlcNAc
# How it was run: as §1
# [20] = molecular target: Gal3S(b1-4)GlcNAc6S
# How it was run: as §1
# [21] = molecular target: GalNAc(a1-3)Gal
# How it was run: as §1
# [22] = molecular target: GalNAc(b1-3)Gal(a1-4)Gal(b1-4)GlcNAc(b1-3)Gal(b1-4)Glc
# How it was run: as §1
# [23] = molecular target: GalNAc(b1-3)GalNAc
# How it was run: as §1
# [24] = molecular target: GlcNAc(a1-4)Gal(b1-4)GlcNAc(b1-3)Gal(b1-4)Glc
# How it was run: as §1
# [25] = molecular target: GlcNAc(b1-2)[GlcNAc(b1-4)]Man(a1-3)[GlcNAc(b1-2)Man(a1-6)]Man(b1-4)GlcNAc(b1-4)GlcNAc
# How it was run: as §1
# [26] = molecular target: GlcNAc(b1-3)Gal(b1-3)GalNAc
# How it was run: as §1
# [27] = molecular target: GlcNAc(b1-3)Gal(b1-4)Glc
# How it was run: as §1
# [28] = molecular target: GlcNAc(b1-3)Gal(b1-4)GlcNAc
# How it was run: as §1
# [29] = molecular target: Man(a1-3)[Man(a1-6)]Man
# How it was run: as §1
# [30] = molecular target: Neu5Ac(a2-3)Gal(b1-4)GlcNAc6S
# How it was run: as §1
# [31] = molecular target: Neu5Ac(a2-3)Gal(b1-4)[Fuc(a1-3)]GlcNAc(b1-6)[Neu5Ac(a2-3)Gal(b1-3)]GalNAc
# How it was run: as §1
# [32] = molecular target: Neu5Ac(a2-3)GalNAc(b1-4)GlcNAc
# How it was run: as §1
# [33] = molecular target: Neu5Ac(a2-6)GalNAc
# How it was run: as §1
# [34] = molecular target: Neu5Gc(a2-3)Gal(b1-3)GlcNAc
# How it was run: as §1
# [35] = molecular target: Neu5Gc(b2-6)Gal(b1-4)GlcNAc
# How it was run: as §1
binder,measurement,setting,value
B1,glycan array binding signal (z-score),[1],0.343
same,glycan array binding signal (z-score),[2],-0.313
same,glycan array binding signal (z-score),[3],0.788
same,glycan array binding signal (z-score),[4],-0.357
same,glycan array binding signal (z-score),[5],4.81
same,glycan array binding signal (z-score),[6],5.46
same,glycan array binding signal (z-score),[7],6.11
same,glycan array binding signal (z-score),[8],5.95
same,glycan array binding signal (z-score),[9],4.99
same,glycan array binding signal (z-score),[10],-0.356
same,glycan array binding signal (z-score),[11],-0.359
same,glycan array binding signal (z-score),[12],-0.361
same,glycan array binding signal (z-score),[13],-0.359
same,glycan array binding signal (z-score),[14],4.94
same,glycan array binding signal (z-score),[15],0.34
same,glycan array binding signal (z-score),[16],-0.357
same,glycan array binding signal (z-score),[17],-0.352
same,glycan array binding signal (z-score),[18],5.09
same,glycan array binding signal (z-score),[19],1.2
same,glycan array binding signal (z-score),[20],-0.288
same,glycan array binding signal (z-score),[21],-0.354
same,glycan array binding signal (z-score),[22],0.182
same,glycan array binding signal (z-score),[23],-0.354
same,glycan array binding signal (z-score),[24],-0.356
same,glycan array binding signal (z-score),[25],-0.341
same,glycan array binding signal (z-score),[26],-0.356
same,glycan array binding signal (z-score),[27],-0.36
same,glycan array binding signal (z-score),[28],-0.358
same,glycan array binding signal (z-score),[29],-0.354
same,glycan array binding signal (z-score),[30],-0.365
same,glycan array binding signal (z-score),[31],-0.352
same,glycan array binding signal (z-score),[32],-0.363
same,glycan array binding signal (z-score),[33],-0.364
same,glycan array binding signal (z-score),[34],-0.363
same,glycan array binding signal (z-score),[35],-0.358

# From the supplement of paper PMC8728848
